Experimental data as given in PubChem BioAssay (EPA / NIEHS).
Records with an inconclusive call do not appear. Active and inactive are the calls of the source. Rule for the calls, unless noted: active = hit-call score of the fitted dose curve at least 0.9, where 1 is the maximum; inactive = score below 0.9.

Key:
[1] = APR_HepG2_CellCycleArrest_24hr: Apredica 24-hour HepG2 Assay for Cell Cycle Arrest (AID 2282905); conditions: imaging, actives raise or lower the signal;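 note: cell cycle arrest scored as ratio of 2N to 4N nuclear DNA content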
Summary of the method: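 After 24 h exposure at 0.39–200 uM in 0.5% DMSO, fixed cells received Hoechst 33342 staining. Imaging quantified per-nucleus DNA content; gain or loss fitted against DMSO controls.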

[2] = APR_HepG2_NuclearSize_24hr: Apredica 24-hour HepG2 Assay for Nuclear Size (AID 2282907); conditions: high-content imaging, actives raise or lower the signal
Summary of the method: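 Nuclear size from Hoechst 33342-stained, formaldehyde-fixed HepG2 nuclei imaged by high-content microscopy, after 24 h dosing at ten concentrations from 0.39 to 200 uM in 0.5% DMSO; gain or loss relative to DMSO baseline.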

[3] = APR_HepG2_CellLoss_24hr: Apredica 24-hour HepG2 Assay for Cell Loss (AID 2282908); conditions: high-content imaging;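 for AC50: fit in both directions so a hit may be cell loss or gain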
Summary of the method: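 Nuclei stained with Hoechst 33342 after formaldehyde fixation (3.7%) were imaged at 20x to count cells. Exposure lasted 24 hr, at ten concentrations from 0.39 to 200 uM in duplicate, with 0.5% v/v DMSO. Fit bidirectional, relative to DMSO.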

[4] = APR_HepG2_MicrotubuleCSK_24hr: Apredica 24-hour HepG2 Assay for Microtubule CSK Stabilty (AID 2282909); conditions: HepG2 microtubule cytoskeleton imaging, actives raise or lower the signal
Summary of the method: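 Fixed HepG2 cells were stained for alpha-tubulin and imaged after 24 hr exposure to ten concentrations spanning 0.39–200 uM in 0.5% DMSO. Signal change was fitted in both directions relative to DMSO; taxol was the positive control.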

[5] = APR_HepG2_MitoMembPot_24hr: Apredica 24-hour HepG2 Assay for Mitochondrial Membrane Potential (AID 2282911); conditions: imaging, actives raise or lower the signal
Summary of the method: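 HepG2 cells exposed 24 h to 0.39–200 uM compounds in duplicate, 0.5% v/v DMSO final. MitoTracker Red CMXRos 250 nM loaded 30 min before formaldehyde fixation; high-content imaging at 20x, bidirectional fit versus DMSO.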

[6] = APR_HepG2_MitoMass_24hr: Apredica 24-hour HepG2 Assay for Mitochondrial Mass (AID 2282912); conditions: high-content imaging, actives raise or lower the signal
Summary of the method: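 Endpoint is MitoTracker Red CMXRos (250 nM, 30 min, pre-fixation) intensity from 20x high-content imaging, nuclei located by Hoechst. Human HepG2 cells received ten concentrations from 0.39 to 200 uM in 0.5% DMSO for 24 hr, duplicate wells. Bidirectional fit relative to DMSO.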

[7] = APR_HepG2_p53Act_24hr: Apredica 24-hour HepG2 Assay for p53 Activation (AID 2282913); conditions: high-content imaging, actives raise or lower the signal;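 note: p53 protein immunofluorescence averaged per cell in HepG2 with Hoechst nuclei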
Summary of the method: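 HepG2 cells exposed 24 h to compounds at 0.39–200 uM in duplicate, 0.5% v/v DMSO final; fixed, permeabilized, stained with anti-p53 antibody and Hoechst 33342; fluorescence imaging; bidirectional curve fit versus DMSO.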

[8] = APR_HepG2_CellCycleArrest_72hr: Apredica 72-hour HepG2 Assay for Cell Cycle Arrest (AID 2282914); conditions: high-content imaging, actives raise or lower the signal
Summary of the method: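 HepG2 cells exposed 72 h in duplicate to 0.39–200 uM compound, 0.5% DMSO final. Formaldehyde-fixed, Hoechst 33342-stained nuclei imaged at 20x, six fields per well; DNA content per valid cell quantified by cell-cycle image analysis, bidirectional fit versus DMSO.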

[9] = APR_HepG2_CellLoss_72hr: Apredica 72-hour HepG2 Assay for Cell Loss (AID 2282915); conditions: high-content imaging
Summary of the method: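 HepG2 cells were exposed for 72 hr to compounds at 0.39–200 uM (ten concentrations, duplicate) in 0.5% v/v final DMSO. Nuclei were stained with Hoechst 33342 after 3.7% formaldehyde fixation, imaged at 20x, and counted; fits bidirectional versus DMSO.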

[10] = APR_HepG2_P-H2AX_72hr: Apredica 72-hour HepG2 Assay for H2AX Phosphorylation (AID 2282916); conditions: imaging, actives raise or lower the signal;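 note: phospho-histone H2A.x immunostain intensity per cell marking DNA damage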
Summary of the method: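 Phospho-histone H2A.x immunofluorescence, multiplexed with Hoechst and c-Jun, quantified by high-content imaging. Compounds applied to HepG2 for 72 h across ten concentrations (0.39–200 uM, 0.5% DMSO), in duplicate; DMSO baseline.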

[11] = APR_HepG2_MitoMembPot_72hr: Apredica 72-hour HepG2 Assay for Mitochondrial Membrane Potential (AID 2282917); conditions: imaging, actives raise or lower the signal
Summary of the method: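 HepG2 cells exposed 72 h to compounds at 0.39–200 uM (0.5% v/v DMSO, duplicates); MitoTracker Red CMXRos 250 nM loaded 30 min before 3.7% formaldehyde fixation, imaged by HCS fluorescence. Bidirectional fit versus DMSO.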

[12] = APR_HepG2_MitoticArrest_72hr: Apredica 72-hour HepG2 Assay for Mitotic Arrest (AID 2282918); conditions: high-content imaging, actives raise or lower the signal
Summary of the method: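 HepG2 cells treated 72 h at 0.39–200 uM, 0.5% DMSO final; formaldehyde-fixed, stained with Hoechst 33342 and phospho-histone H3 antibody, imaged by high-content fluorescence; bidirectional fit versus DMSO.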

[13] = APR_HepG2_MicrotubuleCSK_72hr: Apredica 72-hour HepG2 Assay for Microtubule CSK Stabilty (AID 2282919); conditions: HepG2 microtubule cytoskeleton, high-content imaging, actives raise or lower the signal
Summary of the method: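 Ten-point dosing (0.39–200 uM, 0.5% DMSO) of HepG2 for 72 hr, with taxol as the cytoskeletal positive control. The cells were formaldehyde-fixed and then stained with alpha-tubulin/Cy5 and Hoechst. Imaging at 20x used a −2 um Z offset for tubulin.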

[14] = APR_HepG2_P-H2AX_24hr: Apredica 24-hour HepG2 Assay for H2AX Phosphorylation (AID 2282920); conditions: high-content imaging, actives raise or lower the signal
Summary of the method: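 HepG2 cells dosed 24 h at 0.39–200 uM (10 points, duplicate, 0.5% DMSO final). Formaldehyde-fixed and permeabilized, then immunostained for phospho-H2A.x with Hoechst. Fluorescence quantified by high-content imaging, fitted bidirectionally versus DMSO.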

[15] = APR_HepG2_StressKinase_72hr: Apredica 72-hour HepG2 Assay for Stress Kinase (AID 2282921); conditions: HepG2 stress kinase (phospho-c-Jun) imaging, actives raise or lower the signal
Summary of the method: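 Stress kinase signal is phospho-c-Jun immunofluorescence (1:500 primary, Cy3 secondary) in fixed, permeabilized human HepG2 cells imaged at 20x. Exposure lasted 72 hr over ten concentrations from 0.39 to 200 uM, 0.5% DMSO, in duplicate. Bidirectional fit versus DMSO.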

[16] = APR_HepG2_StressKinase_24hr: Apredica 24-hour HepG2 Assay for Stress Kinase (AID 2282922); conditions: HepG2 stress kinase (phospho-c-Jun) imaging, actives raise or lower the signal
Summary of the method: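 After 24 hr compound treatment (up to 200 uM, final DMSO 0.5% v/v), HepG2 cells are fixed and multiplex-labeled; phospho-c-Jun intensity is captured by high-content fluorescence imaging and analyzed relative to DMSO.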

[17] = APR_HepG2_p53Act_72hr: Apredica 72-hour HepG2 Assay for p53 Activation (AID 2282923); conditions: high-content imaging, actives raise or lower the signal;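 note: average cellular p53 protein immunofluorescence intensity in HepG2 cells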
Summary of the method: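 After 72 h with compound (ten points, 0.39 to 200 uM, final DMSO 0.5% v/v), fixed HepG2 cells were labelled with sheep anti-p53 and Hoechst 33342 and imaged; gain or loss versus DMSO scored.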

[18] = APR_HepG2_MitoMass_72hr: Apredica 72-hour HepG2 Assay for Mitochondrial Mass (AID 2282924); conditions: high-content imaging, actives raise or lower the signal;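 note: MitoTracker Red CMXRos stain intensity per cell imaged as mitochondrial mass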
Summary of the method: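 Steps: treat HepG2 72 hr (0.39–200 uM, duplicate wells); load MitoTracker Red CMXRos, 250 nM, 30 min; fix with 3.7% formaldehyde, permeabilise with 0.5% Triton X-100; capture images, nuclei via Hoechst 33342; fit bidirectionally against DMSO.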

[19] = APR_HepG2_NuclearSize_72hr: Apredica 72-hour HepG2 Assay for Nuclear Size (AID 2282925); conditions: high-content imaging, actives raise or lower the signal
Summary of the method: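 Compounds (0.39–200 uM, final DMSO 0.5%) were applied to HepG2 for 72 hr. Cells were then formaldehyde-fixed, permeabilized and labelled with Hoechst 33342. Nuclear diameter was quantified from six images per well.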

[20] = ACEA_ER_80hr: ACEA Biosciences xCELLigence Real-Time Cell Analysis on Estrogen Receptor Agonism for Proliferation (AID 2282667; active = hit-call score of the fitted dose curve at least 0.9, where 1 is the maximum); conditions: T47D proliferation, impedance (xCELLigence), 80 h
Summary of the method: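 T-47D cells monitored by electrical impedance (xCELLigence) with compound present throughout; 80 h timepoint, positive-direction fitting versus DMSO. Eight-point 1:4 dilutions from 100 uM final, duplicate plates.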

Measured: AC50

Cc1ccccc1N
not listed: [20]
inactive: all other assays above

O=C1C2(Cl)C3(Cl)C4(Cl)C(Cl)(Cl)C5(Cl)C3(Cl)C1(Cl)C5(Cl)C24Cl (stereo not given)
active: [1] 44.6 µM | [3] 44.5 µM | [8] 24.7 µM | [9] 22.5 µM | [10] 113 µM | [14] 46.6 µM | [15] 106 µM | [16] 60.5 µM | [17] 10.5 µM | [19] 24.1 µM
inactive: [2] | [4] | [5] | [6] | [7] | [11] | [12] | [13] | [18]

CN(C)N=O
not listed: [20]
inactive: all other assays above

Cc1ccc2ccccc2c1C
active: [20] 13.5 µM

C[C@]12CCC(=O)C[C@@H]1CC[C@@H]1[C@@H]2CC[C@]2(C)[C@@H](O)CC[C@@H]12
active: [9] 64.5 µM | [10] 91.2 µM
not listed: [20]
inactive: all other assays above

O=C(Nc1ccc2[nH]ccc2c1)c1cc2cc(F)ccc2n1Cc1cccc(F)c1
inactive: [2] | [6] | [13] | [15] | [16] | [19]
active: [1] 25.4 µM | [3] 22.5 µM | [4] 19.7 µM | [5] 2.08 µM | [7] 34.5 µM | [8] 35.7 µM | [9] 17.2 µM | [10] 27.8 µM | [11] 1.02 µM | [12] 22 µM | [14] 38.8 µM | [17] 19 µM | [18] 26.9 µM

O=C(O)C(F)(F)C(F)(F)C(F)(F)C(F)(F)C(F)(F)C(F)(F)F
active: [9] 14.5 µM | [10] 13.6 µM | [12] 8.69 µM | [15] 97.8 µM | [17] 10.2 µM | [18] 13 µM | [19] 6.95 µM
not listed: [20]
inactive: all other assays above
